# Experimental data reported in PubChem BioAssay (NCI).
# “And” between values parts separate entries of the source, which are not always exact repeats. Identical values can stand only once. Compounds without any hit were thinned out: in the full panel of roughly 83,000, 20% have a hit.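 Results are percent growth after 48 hours of single-concentration exposure. 100 means growth as in untreated cells, lower positive values show inhibition; negative values down to -100 show cell death.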 A number with no mark means an inactive call. The source made the active and inactive calls. Rule for the calls: active = growth percent below 10; inactive = the rest.
# System: HL-60(TB) leukemia
# Assay: NCI-60 one-dose screen, 48 h (100 = growth as untreated, 0 = no growth, -100 = all killed)
# Settings: 10 µM unless noted
row,SMILES,growth
1,Cc1ccc(N2CCN(C(=S)c3cccs3)CC2)cc1,93.3%
2,CCCCN(CCCC)CCCNc1c2c(nc3ccc(Cl)cc13)CCCC2,89%
3,O=[N+]([O-])C=C(c1ccccc1)c1ccccc1,60.2%
4,C=CCc1cc(OC)c(O)c(OC)c1,109%
5,Cc1cccc([N+](=O)[O-])c1Cl,115%
6,COCC(=O)NC/C=C/c1ccc2ncnc(Nc3ccc(Oc4ccc(C)nc4)c(C)c3)c2c1,22.2%
7,Cc1cc(NCc2cc(Nc3ccnc4cc(Cl)ccc34)ccc2F)nc(N2CCN(c3ccccc3)CC2)n1,-40.7% (active)
8,NC(=S)NN=C1CCC(C2CCCCC2)CC1 (configuration not stated),91.2% and 70.9%
9,COc1ccccc1-c1c(-c2ccc(Cl)cc2)c2cc3c(cc2[nH]c1=O)OCCO3,18.3%
10,CCCCCCCSc1ncnc2[nH]ncc12,87.4%
11,COc1ccc(C(=O)c2cc(C)c(OC)c(C)c2)c(OC)c1O,-25.8% (active)
12,O=C1N(Cc2ccccc2Cl)c2ccccc2C12NN=C(c1cccc(Cl)c1)S2 (configuration not stated),28.7%
13,CC1(C)CC(=O)NC1=O,111%
14,ClCc1ccc(-c2ccc(Cn3cnc4c(Cl)nc(Cl)nc43)cc2)cc1,-53.7% (active)
15,CCc1ccccc1-n1c(-c2ccc(Cl)cc2)cc(-c2ccc(OC)cc2)c(C#N)c1=O,68.8%
16,ClCC(Cl)[C@@H]1CC2C=CC1C2 (some centres not stated),104%
17,COC1C(OC(N)=O)C(O)C(Oc2ccc3c(O)c(NC(=O)c4ccc(O)c(CC=C(C)C)c4)c(=O)oc3c2C)OC1(C)C (configuration not stated),74% and 106%
